# Assay results: PMC11574364
# What was measured:
# Assay in all cases: protein domain microarray probed with biotinylated miRNA; Domain array: 20 mM Tris-HCl pH 7.4, 200 mM KCl, 0.2 mM EDTA, 0.05% NP40, 2 ug/ul heparin, overnight 4 C. ORF array: PBS pH 7.0 with RNase inhibitor, 100 ng RNA; high values mean tight binding
# Settings in all cases: ssRNA
# hnRNP E1(1-2) = hnRNP E1(1-2) (Homo sapiens, UniProt Q15365)
# TIAL1 = molecular target: T1, TIAL1 (Homo sapiens, UniProt Q01085)
# T1 sequence: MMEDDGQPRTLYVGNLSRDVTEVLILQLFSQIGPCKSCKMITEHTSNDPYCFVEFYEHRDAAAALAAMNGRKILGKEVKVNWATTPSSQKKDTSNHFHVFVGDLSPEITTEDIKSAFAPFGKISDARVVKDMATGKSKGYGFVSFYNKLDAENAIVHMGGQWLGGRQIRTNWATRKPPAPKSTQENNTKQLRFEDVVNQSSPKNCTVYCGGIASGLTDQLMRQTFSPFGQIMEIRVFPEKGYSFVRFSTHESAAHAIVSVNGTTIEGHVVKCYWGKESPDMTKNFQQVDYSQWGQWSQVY
# RNPS1 = molecular target: T2, RNPS1 (Homo sapiens, UniProt Q15287)
# T2 sequence: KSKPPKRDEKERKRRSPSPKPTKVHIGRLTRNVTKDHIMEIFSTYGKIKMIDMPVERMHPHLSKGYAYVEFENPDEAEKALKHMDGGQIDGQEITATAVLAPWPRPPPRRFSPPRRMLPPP
# RBMY1A1 / RBMY1B = RBMY1A1 / RBMY1B (Homo sapiens, UniProt P0DJD3)
# Sequence of RBMY1A1 / RBMY1B (P0DJD3 1-110): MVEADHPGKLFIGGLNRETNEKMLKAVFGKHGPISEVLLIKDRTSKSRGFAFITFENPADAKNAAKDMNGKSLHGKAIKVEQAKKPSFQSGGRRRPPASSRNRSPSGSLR
# SHARP(1) = molecular target: T3, SHARP(1) (Homo sapiens, UniProt Q96T58)
# T3 sequence: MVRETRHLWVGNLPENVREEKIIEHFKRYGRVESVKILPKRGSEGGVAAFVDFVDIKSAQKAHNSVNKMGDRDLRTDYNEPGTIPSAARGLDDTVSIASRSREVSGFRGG
# RBMX2 = molecular target: T4, RBMX2 (Homo sapiens, UniProt Q9Y388)
# T4 sequence: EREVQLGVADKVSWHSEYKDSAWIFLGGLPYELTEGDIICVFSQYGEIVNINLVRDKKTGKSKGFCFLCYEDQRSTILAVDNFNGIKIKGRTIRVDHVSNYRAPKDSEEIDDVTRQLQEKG
# RDM1 = molecular target: T5, RDM1 (Homo sapiens, UniProt Q8NG50)
# T5 sequence: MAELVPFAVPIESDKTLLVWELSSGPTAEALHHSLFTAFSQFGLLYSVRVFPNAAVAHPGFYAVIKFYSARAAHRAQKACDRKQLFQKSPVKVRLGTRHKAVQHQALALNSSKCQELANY
# SHARP(2-4) = molecular target: T6, SHARP(2-4) (Homo sapiens, UniProt Q96T58)
# T6 sequence: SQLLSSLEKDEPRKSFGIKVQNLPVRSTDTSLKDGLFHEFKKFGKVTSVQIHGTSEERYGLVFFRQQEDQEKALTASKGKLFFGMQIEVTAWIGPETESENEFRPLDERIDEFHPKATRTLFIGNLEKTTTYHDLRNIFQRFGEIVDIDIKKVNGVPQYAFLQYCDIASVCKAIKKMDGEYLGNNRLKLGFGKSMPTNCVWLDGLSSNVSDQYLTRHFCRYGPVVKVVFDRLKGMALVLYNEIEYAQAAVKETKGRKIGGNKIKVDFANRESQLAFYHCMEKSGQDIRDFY
# SRSF10 = SRSF10 (Homo sapiens, UniProt O75494)
# Sequence of SRSF10 (O75494 1-120): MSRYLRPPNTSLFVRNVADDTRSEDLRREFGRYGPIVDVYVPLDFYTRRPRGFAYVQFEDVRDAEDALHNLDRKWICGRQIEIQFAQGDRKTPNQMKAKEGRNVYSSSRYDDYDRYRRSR
# DDX9(2)/DHX9 = DDX9(2)/DHX9 (Homo sapiens, UniProt Q08211)
# Sequence of DDX9(2)/DHX9 (Q08211 161-271): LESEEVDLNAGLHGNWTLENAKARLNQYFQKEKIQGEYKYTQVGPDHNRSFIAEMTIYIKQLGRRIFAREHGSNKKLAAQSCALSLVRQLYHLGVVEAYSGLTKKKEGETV
# Sequence of hnRNP E1(1-2) (Q15365 1-183): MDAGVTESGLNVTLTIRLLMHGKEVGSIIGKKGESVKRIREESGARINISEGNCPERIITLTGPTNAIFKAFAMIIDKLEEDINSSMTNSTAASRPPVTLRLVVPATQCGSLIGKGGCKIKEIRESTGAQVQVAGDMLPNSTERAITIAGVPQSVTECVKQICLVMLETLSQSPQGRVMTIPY
Sequence,binding signal (hnRNP E1(1-2)),binding signal (TIAL1),binding signal (RNPS1),binding signal (RBMY1A1 / RBMY1B),binding signal (SHARP(1)),binding signal (RBMX2),binding signal (RDM1),binding signal (SHARP(2-4)),binding signal (SRSF10),binding signal (DDX9(2)/DHX9)
CAGUGCAAUGAUGAAAGGGCAU,26.8 ± 0.919 fluorescence intensity,523 ± 28 fluorescence intensity,160 ± 25.6 fluorescence intensity,1153 ± 5.4 fluorescence intensity,1723 ± 15.7 fluorescence intensity,29.6 ± 4.16 fluorescence intensity,185 ± 14.8 fluorescence intensity,630 ± 20.1 fluorescence intensity,865.4 ± 6.43 fluorescence intensity,26 ± 1.37 fluorescence intensity
UAGCUUAUCAGACUGAUGUUGA,,684 ± 18.7 fluorescence intensity,,602 ± 35.9 fluorescence intensity,32 ± 6.87 fluorescence intensity,21.4 ± 3.97 fluorescence intensity,21.8 ± 0.523 fluorescence intensity,705 ± 41.5 fluorescence intensity,33.4 ± 2.35 fluorescence intensity,
UGAGGUAGUAGGUUGUAUAGUU,,437 ± 10.1 fluorescence intensity,45.1 ± 1.35 fluorescence intensity,754 ± 30.5 fluorescence intensity,63 ± 1.09 fluorescence intensity,34.7 ± 8.67 fluorescence intensity,46.4 ± 1.9 fluorescence intensity,138 ± 34.1 fluorescence intensity,91 ± 3.12 fluorescence intensity,
UGAGGUAGUAGGUUGUGUGGUU,34.9 ± 2.48 fluorescence intensity,740 ± 11.2 fluorescence intensity,565 ± 18.8 fluorescence intensity,1360 ± 32 fluorescence intensity,1119.4 ± 0.849 fluorescence intensity,111 ± 6.68 fluorescence intensity,427 ± 12.9 fluorescence intensity,1000 ± 18.8 fluorescence intensity,467 ± 36.1 fluorescence intensity,53.91 ± 0.134 fluorescence intensity
UGAGGUAGUAGGUUGUAUGGUU,26.7 ± 0.438 fluorescence intensity,789 ± 12.4 fluorescence intensity,294 ± 40.2 fluorescence intensity,1403 ± 13.2 fluorescence intensity,702.32 ± 0.332 fluorescence intensity,69.6 ± 0.757 fluorescence intensity,232 ± 12 fluorescence intensity,710 ± 31.7 fluorescence intensity,375 ± 21.5 fluorescence intensity,44.6 ± 4.16 fluorescence intensity
AGAGGUAGUAGGUUGCAUAGUU,27.4 ± 2.06 fluorescence intensity,1020 ± 13.1 fluorescence intensity,183 ± 12.6 fluorescence intensity,2000 ± 49 fluorescence intensity,423 ± 5.21 fluorescence intensity,65.8 ± 17.9 fluorescence intensity,230 ± 20.4 fluorescence intensity,711 ± 17.9 fluorescence intensity,422 ± 31.8 fluorescence intensity,33 ± 2.41 fluorescence intensity
